According to PubChem BioAssay (NCATS):
Records with an inconclusive call do not appear. A call without a number means that no potency is given here. Unmarked numbers belong to inactive results. Calls of active or inactive are those of the source. The call rests on the fitted dose curve.

Assay: Cytotoxicity counterscreen for inhibitors of SARS-CoV-2 cell entry (AID 1645845); further: nearly all actives have a fitted effect of over 50% in size
Settings: cell viability (SARS-CoV-2 entry assay cells); series mostly up to 57.1 µM; activity change, negative = cytotoxicity: at the top concentration
Summary of the method: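 After a 15 min room-temperature ATPLite 1step step, luminescence reflected ATP remaining in HEK293-ACE2 cells exposed to compound for 1 h plus 48 h at 37 C, with percent activity set by cell and no-cell controls.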
Potency means the concentration at half of the fitted maximal effect.

Compound	activity change, negative = cytotoxicity	outcome	Potency
CCC(C(=O)OCCN1CCOC(c2ccccc2)C1C)c1ccccc1 (stereo not drawn)	-0.463%		
Nc1ccn([C@H]2CC[C@@H](CO)O2)c(=O)n1		inactive	
Oc1cc(O)c2c(c1)O[C@H](c1ccc(O)c(O)c1)[C@H](O)C2		inactive	
CCCCCCCCCCCCCCCC[N+](C)(C)Cc1ccccc1			22.4 µM (active)
CNC(=O)c1cnn(-c2nc(N)c3ncn([C@@H]4O[C@H](CO)[C@@H](O)[C@H]4O)c3n2)c1		inactive	
CCn1c(=O)c2c(nc(C=Cc3ccc(OC)c(OC)c3)n2C)n(CC)c1=O		inactive	
CC(=O)OCC(=O)[C@@]12N=C(C)O[C@@H]1C[C@H]1[C@@H]3CCC4=CC(=O)C=C[C@]4(C)[C@H]3[C@@H](O)C[C@@]12C			inactive
Brc1c(NC2=NCCN2)ccc2nccnc12		inactive	
CN1CCC(=C2c3ccccc3CC(=O)c3sccc32)CC1			inactive
CC(=O)Oc1ccc2c(c1)CC[C@@H]1[C@@H]2CC[C@]2(C)[C@@H](O)CC[C@@H]12	2.3%		
Cc1ccc(Nc2c(F)cccc2Cl)c(CC(=O)O)c1		inactive	
CCOC(=O)c1cccc(N)c1		inactive	
CC(C)OC(=O)C(C(=O)OC(C)C)=C1SC=CS1			inactive
CN(C)C(=O)Oc1cccc([N+](C)(C)C)c1		inactive	
CCCCC[C@H](O)C=C[C@H]1[C@H](O)CC(=O)[C@H]1CC=CCCCC(=O)O	2.74%		
CC[C@H](NC(C)C)[C@H](O)c1ccc(O)c2[nH]c(=O)ccc12			inactive
CN1CCCN=C1COC(=O)C(O)(c1ccccc1)C1CCCCC1 (stereo not drawn)		inactive	
CC(=O)Oc1c(C)c(C)c2c(c1C)CC[C@@](C)(CCC[C@H](C)CCC[C@H](C)CCCC(C)C)O2		inactive	
C[C@H]1C[C@H]2[C@@H]3CCC4=CC(=O)C=C[C@]4(C)[C@H]3C(=O)C[C@]2(C)[C@@]1(O)C(=O)CO			inactive

Compound	activity change, negative = cytotoxicity	outcome	Potency
CN1C(=O)CC(c2ccccc2)C1=O (stereo not drawn)	3.11%		
COc1ccc2c(c1OC)C(=O)O[C@@H]2[C@H]1c2c(cc3c(c2OC)OCO3)CCN1C	-4.55%		
Cc1cc(O)c(C(C)C)cc1Cl	-6.31%		
COC(=O)C1=C(C)NC(C)=C(C(=O)OCCCN2CCC(c3ccccc3)(c3ccccc3)CC2)C1c1cccc([N+](=O)[O-])c1 (stereo not drawn)			28.2 µM (active)
C[C@]12CC[C@@H]3c4ccc(O)cc4CC[C@H]3[C@@H]1C[C@@H](O)[C@@H]2O			inactive
N[C@H]1CN(c2c(F)cc3c(=O)c(C(=O)O)cn(C4C[C@@H]4F)c3c2Cl)CC12CC2 (stereo partly drawn)		inactive	
C[C@]12CC[C@@H]3c4ccc(O)cc4CC[C@H]3[C@@H]1CCC2=O	0.16%		
NC(N)=NC(=O)c1nc(Cl)c(N)nc1N			inactive
O=S1(=O)OC(c2ccc(O)cc2)(c2ccc(O)cc2)c2ccccc21	2.39%		
COc1ccccc1OC(=O)Oc1ccccc1OC		inactive	
C#C[C@]1(O)CC[C@H]2[C@@H]3[C@H](C)CC4=C(CCC(=O)C4)[C@H]3CC[C@@]21C			inactive
CCCCNc1cc(C(=O)O)cc(S(N)(=O)=O)c1Oc1ccccc1			inactive
O=c1oc2c(O)c(O)cc3c(=O)oc4c(O)c(O)cc1c4c23			inactive
CCOC(=O)c1c(N)sc2c1CCN(Cc1ccccc1)C2	-14.6%		
N=C(N)c1ccc2cc(OC(=O)c3ccc(N=C(N)N)cc3)ccc2c1			inactive
CCCCCCCCCCCCOCCOCCOCCOCCOCCOCCOCCOCCOCCO			11.2 µM (active)
O=Cc1ccccc1C=O		inactive	
Nc1ccc(C(=O)NCC(=O)O)cc1	0.898%		
Cc1nnc(C(=O)NC(C)(C)c2nc(C(=O)NCc3ccc(F)cc3)c(O)c(=O)n2C)o1		inactive	
